# Data: PubChem BioAssay AID430 (Sanford-Burnham Center for Chemical Genomics, 2006)
# Among all 63,000 compounds or so, about 1,100 (1.7%) were called active. The sample holds actives, similar compounds and a random draw of the others, so the mix is not that of the screen. Measured potencies and affinities stand elsewhere. Values without a mark were called inactive. Cut-off read from the data, not from the text of the source: active = cytotoxicity above about 50%; inactive = the rest.
# Experiment: HPDE-C7 pancreatic duct cell viability loss – fluorescence, HTS (AID 430);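 note: cells exposed to compound for 48 hours before viability readout; 0% = vehicle and 100% = reference cytotoxic drug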
# Conditions: HPDE-C7 pancreatic duct cells viability, at 10 µM, hits give high values
row,Compound,cytotoxicity
1,CCOc1ccccc1CNC(=O)C1CCN(c2nc3ccccc3o2)CC1,-9.3%
2,COc1cc(CCC(=O)OCC(=O)Nc2ncc(Cl)cc2Cl)cc(OC)c1OC,-7.2%
3,Cc1nn2c(N3CCN(C(=O)c4ccco4)CC3)cc(C(C)(C)C)nc2c1-c1ccccc1,75.8% (active)
4,CC(C)c1ccc(O)c(N)c1,6.8%
5,O=C(c1cc(-c2ccccc2)nc2ccccc12)N1CCN(c2ccccn2)CC1,17.1%
6,COc1ccccc1N1CCN(C(=O)c2cc3c(=O)n(C)c4ccccc4c3n2C)CC1,29%
7,COc1ccccc1-n1c(SCC(=O)N2CCCCC2)nc2cccnc21,-11.8%
8,COc1ccccc1-c1cc(C(=O)Nc2ccc(F)cc2F)no1,-11.9%
9,c1ccc(-c2csc(Nc3cccnc3)n2)nc1,3.7%
10,N#Cc1nc(Cc2cccc3ccccc23)oc1NCc1ccco1,58.4% (active)
11,Cc1cccc(OCCCCCNCCO)c1,9.6%
12,Nc1c(C(=O)NCCN2CCOCC2)c2nc3ccccc3nc2n1CCc1ccccc1,7.5%
13,Cc1ccc2cc3c(nc2c1)N(Cc1ccco1)CC3,-15.5%
14,O=c1[nH]cnc2c1oc1ccccc12,1.3%
15,O=C(Cc1ccccc1)N1CCCC1c1ccccc1 (stereo not drawn),-22.3%
16,O=C(c1cnn2ccccc12)N(Cc1ccco1)C1CCCC1,-3.3%
17,COc1ccc(C2=Nn3c(nnc3-c3ccccn3)SC2)cc1OC,-0.7%
18,Cc1ccc(C(=O)Nc2ccccc2N2CCN(C(=O)C(C)C)CC2)cc1C,-15%
19,COc1ccc(OC)c(C2C=C(c3ccc(C)c(C)c3)Nc3nnnn32)c1 (stereo not drawn),10.4%
20,CCCCOc1ccc(C(=O)N2CCC(C)CC2)cc1,-20.7%
21,COc1ccc(CNC(=O)c2cc(-c3ccccc3O)n[nH]2)cc1,-14.7%

row,Compound,cytotoxicity
1,O=C(OC1CCOC1=O)c1ccc(S(=O)(=O)N2CCCCCC2)cc1 (stereo not drawn),-10.6%
2,Cc1c(C#N)c(SCC(N)=O)nc2c1CCCC2,-21%
3,Cc1cccc(-c2nc(CS(=O)CC(=O)NC3CCCC3)c(C)o2)c1 (stereo not drawn),10.3%
4,COc1ccc(C2CC(=O)N3C(=C2C#N)SCC3(O)c2ccccc2)cc1 (stereo not drawn),10.4%
5,COc1cccc(Oc2cn[nH]c2-c2ccc(OC)cc2O)c1,72.7% (active)
6,Oc1ccc(CNc2ccc(F)cc2)c2cccnc12,45.3%
7,CCCCn1c(CCC(=O)O)ccc1-c1cccs1,-30.1%
8,FC(F)Oc1cccc2cccnc12,-5.8%
9,O=C(Nc1cccnc1)c1ccc(COc2ccccc2Br)o1,23.7%
10,O=C(c1ccccc1)N1CCCCC(Sc2nnnn2-c2ccccc2)C1=O (stereo not drawn),-6.2%
11,CCOC(=O)c1[nH]c2c(c1C)C(=O)CC(c1ccco1)C2 (stereo not drawn),70.2% (active)
12,Cc1ccc(S(=O)(=O)N(C)c2nonc2C)cc1,9.7%
13,CNS(=O)(=O)c1ccc(NC(=O)C(CCSC)NC(N)=O)cc1 (stereo not drawn),0.9%
14,COc1ccc(-c2ccc(NCCC3=CCCCC3)nn2)cc1OC,18.1%
15,CC(C)c1nc(SCc2c(F)cccc2Cl)c2c(=O)n(C)c(=O)n(C)c2n1,77.1% (active)
16,COc1ccc(-c2oc3ncn4nc(COc5ccccc5)nc4c3c2-c2ccc(OC)cc2)cc1,54.9% (active)
17,Cn1nc(-c2ccc(Cl)cc2)c2cc(C(=O)NCCCN3CCOCC3)sc21,8.3%
18,COc1ccccc1C1C=C(c2ccccc2)Nc2nnnn21 (stereo not drawn),29.6%
19,CCOC(=O)c1ccc2ncc(C(=O)OCC)c(NCCCN3CCOCC3)c2c1,3%
20,Cc1cccc(-n2c(SCC(=O)Nc3ccc4c(c3)OCO4)nnc2-c2ccoc2C)c1,65.5% (active)
21,Cc1ccc2nc(NC3=NCN(Cc4ccc5c(c4)OCO5)CN3)nc(C)c2c1,8.3%

row,Compound,cytotoxicity
1,O=C(CSc1nnc(CNC(=O)c2ccccc2F)o1)Nc1ccc2c(c1)OCCO2,1.1%
2,Clc1ccc2nc(CN3CCCc4ccccc43)cn2c1,23.1%
3,O=C1CC(c2cccnc2)c2cc3c(cc2N1)OCCO3 (stereo not drawn),5.1%
4,CC1CCCN(c2nc3ccccc3nc2C(C#N)S(=O)(=O)c2ccccc2)C1 (stereo not drawn),52.3% (active)
5,COc1ccc(NC(=O)CSc2nc3ccccc3c(=O)n2-c2ccc3c(c2)OCO3)c(OC)c1,33.6%
6,O=C(O)CC1C(=O)NCCN1C/C=C/c1ccccc1 (stereo not drawn),-5.3%
7,O=C(NCCCN1CCCC1=O)NC12CC3CC(CC(C3)C1)C2,-16.8%
8,COc1ccc(NC(C)=O)cc1NC(=O)CSc1nnc(-c2ccccc2)n1N,-1.2%
9,Cc1ccc(-c2cc(-c3ccccc3)c(C#N)c(N)n2)o1,29.8%
10,CS(=O)(=O)c1ccc2nc(NC(=O)Oc3ccccc3)sc2c1,3.4%
11,CC(C)(C)c1ccccc1OCCCCCNCCO,9.8%
12,Fc1ccc2[nH]c3c(N4CCN(C5CCCCC5)CC4)ncnc3c2c1,10.6%
13,O=c1c2ccccc2nc(SCc2cc(F)cc3c2OCOC3)n1Cc1ccco1,-2.2%
14,CN(C)S(=O)(=O)c1ccc(C(=O)Nc2ccccn2)cc1,0.8%
15,Nc1c(Nc2ccccc2)c2ccccc2oc1=O,-3.7%
16,COc1ccc(-n2c(Cc3cccn3C)nnc2SCC(=O)NCc2ccco2)cc1,-5%
17,CCN1C(=O)CC(N2CCC(C(=O)OC)CC2)C1=O (stereo not drawn),-6.2%
18,Cc1ccc(S(=O)(=O)n2nc(OC(=O)c3c(-c4ccccc4Cl)noc3C)cc2N)cc1,79.3% (active)
19,COc1ccccc1Cn1c(=O)c2ccccc2n2c(SCC(=O)N3CCCCC3)nnc12,-4.5%
20,COc1cc(NS(=O)(=O)c2ccc(C)cc2)c2ncccc2c1,57.2% (active)
21,O=C(COc1ccc(Cl)cc1Cl)NCCCn1ccnc1,-3.9%
